# Screening results from PubChem BioAssay.
# An excerpt weighted towards active compounds, which were near 5.7% of everything screened.
# DAX1 inh-1 – inhibitors of human orphan nuclear receptor DAX1 (NR0B1) | P51843 | HEK293 Gal4-DAX1 luciferase reporter, luminescence | 340,000 compounds, 0.99% hits | inhibition, % at 6.75 µM;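 active means inhibition above the mean over all tested compounds plus 3 SD, cut at about 4.2% in these data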;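 further: 0% = DAX1-transfected cells with DMSO and 100% = empty-vector control cells with DMSO; inhibition shows as a rise in luminescence from relieved DAX1 repression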
# hgDAF12 agonist – activates the H. glycines DAF-12 receptor ligand-binding domain. HEK293 GAL4-hgDAF12 UAS-luciferase reporter, agonist luminescence; normalized to butyrate control. activation, % at 6.8 µM. 370,000 compounds, 1.8% hits;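 active means activation above a cutoff set at the mean of all screened compounds plus 3 SD, cut at about 10% in these data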;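 further: 0% = DMSO wells and 100% = sodium butyrate wells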
# DAX1 inh-2 – inhibitors of DAX1 repression of SF-1 activated StAR promoter. HEK293T StAR-luciferase reporter, SF-1/DAX-1 repression relief. inhibition, % at 6.8 µM. 370,000 compounds, 1.1% hits. AID 652010;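 active means inhibition above the mean over all tested compounds plus 3 SD, cut at about 3.6% in these data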;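 further: 0% = DAX-1 cells with DMSO and 100% = cells lacking DAX-1 with DMSO; higher inhibition means more luminescence from relief of DAX-1 repression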
# ssDAF12 agonist – activators of S. stercoralis DAF-12 nuclear receptor | HEK293 ssDAF-12/GRIP1 lit1-tk-luc reporter, luminescence; % of 3 µM dafachronic acid response | 370,000 compounds, 1% hits | activation, % at 6.8 µM;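 active means activation above the mean over all tested compounds plus 3 SD, cut at about 0.9% in these data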;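 further: 0% = DMSO-only wells and 100% = 3 µM delta7-dafachronic acid wells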
# AHR act – human AHR activation. P35869. AHR-responsive luciferase reporter cells, luminescence. activation, % at 5 µM. 320,000 compounds, 2.5% hits. AID 2796; in the data active means activation above about 47%;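 further: 0% = vehicle wells and 100% = reference agonist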
# Target sequence (P35869 whole entry, looked up): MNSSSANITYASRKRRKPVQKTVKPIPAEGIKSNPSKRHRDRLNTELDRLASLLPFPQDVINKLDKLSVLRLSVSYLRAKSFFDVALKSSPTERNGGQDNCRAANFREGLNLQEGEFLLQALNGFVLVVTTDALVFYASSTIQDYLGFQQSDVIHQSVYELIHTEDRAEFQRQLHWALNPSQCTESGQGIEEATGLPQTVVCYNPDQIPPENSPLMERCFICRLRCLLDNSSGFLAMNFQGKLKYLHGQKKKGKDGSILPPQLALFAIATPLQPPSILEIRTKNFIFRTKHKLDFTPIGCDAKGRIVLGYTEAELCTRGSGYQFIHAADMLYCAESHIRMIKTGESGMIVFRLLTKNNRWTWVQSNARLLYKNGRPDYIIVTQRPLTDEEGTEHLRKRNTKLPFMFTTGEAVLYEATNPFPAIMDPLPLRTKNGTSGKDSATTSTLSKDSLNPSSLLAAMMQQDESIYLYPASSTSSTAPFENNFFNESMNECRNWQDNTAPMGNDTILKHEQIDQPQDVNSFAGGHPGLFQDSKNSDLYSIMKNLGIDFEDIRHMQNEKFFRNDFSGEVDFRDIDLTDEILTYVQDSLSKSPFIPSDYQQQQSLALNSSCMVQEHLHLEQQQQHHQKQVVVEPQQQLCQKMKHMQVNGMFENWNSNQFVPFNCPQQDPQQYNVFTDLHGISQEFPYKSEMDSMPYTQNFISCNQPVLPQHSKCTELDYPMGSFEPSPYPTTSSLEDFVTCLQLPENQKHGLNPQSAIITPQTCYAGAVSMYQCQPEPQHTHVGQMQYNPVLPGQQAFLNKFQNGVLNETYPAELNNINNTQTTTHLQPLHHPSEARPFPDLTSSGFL
# hcDAF12 agonist – activates DAF-12 receptor from parasite H. contortus | HEK293 hcDAF-12 lit1-tk-luc reporter, luminescence; 0% DMSO, 100% Δ7-dafachronic acid | activation, % at 6.8 µM | 370,000 compounds, 1.4% hits | AID 652067;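 active means activation above the mean of all tested compounds plus 3 SD, cut at about 5.5% in these data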;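 further: 100% = response to 3 µM Δ7-dafachronic acid high control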
# DAX1 inh confirm – confirmation of human DAX1 (NR0B1) inhibitors | 2,400 compounds, 87% hits | shares compounds with DAX1 inh-2 | inhibition, % at 6.8 µM | AID 652134 | HEK293T StAR-promoter luciferase reporter, SF-1/DAX-1 repression;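 active means inhibition above the average of every tested compound plus 3 SD, cut at about 3.8% in these data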;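 further: 0% = DAX-1 cells with DMSO and 100% = no DAX-1 control cells with DMSO; active compounds raise luminescence by relieving repression of the StAR reporter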
# SF1 AF2mut Luc – counter-screen for DAX1 inhibitors: nonselective inhibitors with SF-1 AF2 mutant | shares compounds with DAX1 inh-2 | HEK293 StAR-luciferase, luminescence | inhibition, % at 6.8 µM | 2,400 compounds, 78% hits;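 active means inhibition above the mean of all tested compounds plus 3 SD, cut at about 3% in these data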;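 further: 0% = DAX-1 transfected cells with DMSO and 100% = cells without DAX-1 with DMSO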
# LXRb hcDAF ctr – counter-screen for hcDAF-12 agonists: agonists of human LXR-beta; shares compounds with hcDAF12 agonist; HEK293 Gal4-LXR tk-luc reporter, luminescence, 24 h; normalized: DMSO 0%, positive control 100%; activation, % at 6.8 µM; 3,400 tested, under 10 active; AID 743027;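 active means mean percent activation of the reporter above a cutoff set as the average over tested compounds plus their standard deviation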
# hcDAF12 conf – hcDAF-12 agonism, confirmation assay; 3,400 compounds, 61% hits; activation, % at 6.8 µM; shares compounds with hcDAF12 agonist; HEK293 hcDAF-12 lit1-tk-luc reporter, luminescence; % of Δ7-dafachronic acid response;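 active means mean activation across triplicate tests above the threshold derived from the earlier primary screen, cut at about 5.5% in these data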;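 further: 0% = DMSO only wells and 100% = 3 µM Δ7-dafachronic acid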
# hgDAF12 ag – confirmation of H. glycines DAF-12 agonists; shares compounds with hgDAF12 agonist; HEK293 GAL4-hgDAF12 luciferase reporter, agonist mode; percent of butyrate response; activation, % at 6.8 µM; 3,300 compounds, 80% hits; AID 743050;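 active means mean activation over triplicate wells above the hit cutoff derived from the earlier primary screen, cut at about 11% in these data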;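 further: 0% = DMSO low control and 100% = 2 mM sodium butyrate high control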
# LXR ag 2 – activates human LXR-beta, counter-screen for DAF-12 agonists; HEK293 Gal4-LXR luciferase reporter, 24 h; 3,300 tested, under 10 active; activation, % at 6.8 µM; shares compounds with hgDAF12 agonist; AID 743051;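 active means mean activation of the triplicate above a set limit carried over from the primary screen, none filed active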
# * hit, by the source's call; / = not tested or not shown.
SMILES,DAX1 inh-1,hgDAF12 agonist,DAX1 inh-2,ssDAF12 agonist,AHR act,hcDAF12 agonist,DAX1 inh confirm,SF1 AF2mut Luc,hgDAF12 ag,LXR ag 2,others
CCN(CCn1cccn1)C(=O)CCc1nnc(Cc2c[nH]c3ccccc23)o1,0,1,0,0,11,5,/,/,/,/,
Cc1onc(-c2ccccc2)c1C(=O)Nc1ccc(S(=O)(=O)NC(C)(C)C)cc1,1,3,0,-2,0,-1,/,/,/,/,
C/C(=N\NC(=O)C1CC1)c1ccccc1Br,2,-2,-1,-1,/,-1,/,/,/,/,
Cc1nc2ccc(NS(=O)(=O)c3ccc4c(c3)OCCO4)cc2s1,-4,-6,-2,-2,-3,-4,/,/,/,/,
Cc1ccc(-c2nc3ncccc3o2)cc1NC(=O)c1ccccc1,2,0,0,-1,5,0,/,/,/,/,
O=C(Nc1ccc(OCC(=O)N2CCOCC2)cc1)Nc1cccc(Cl)c1,-1,4,0,-2,3,-1,/,/,/,/,
COc1ccccc1NC(=O)C/C(C)=N/NC(=O)C12CC3CC(CC(C3)C1)C2,2,5,1,0,6,-1,/,/,/,/,
O=C(O)c1ccc(N/N=C/C=C/c2ccccc2)cc1,1,15*,6.3*,1,7,5,11*,5.8*,15*,1,
COc1cccc(CN(C)[C@H]2C[C@H]3c4[nH]c5ccccc5c4CCN3C[C@H]2[C@H](C)O)c1OC,/,1,1,-1,/,-1,/,/,/,/,
CC1C2CC(C/C2=N/NC(=O)c2cccs2)C1(C)C (stereo not given),3,13*,5.0*,0,14,3,1,1,0,0,
CCOc1ccc2nc(NC(=O)Cc3cccs3)sc2c1,0,/,/,/,34,/,/,/,/,/,
Cc1ccc(/C=C2/CCc3c([nH]c4ccccc34)C2=O)cc1,3,18*,5.3*,1,13,10*,24*,9.1*,22*,1,LXRb hcDAF ctr=2;hcDAF12 conf=5.8*
Brc1ccc(-c2cn3nc4c(nc3n2)CCCC4)cc1,1,14*,4.9*,1,-7,12*,6.8*,3.2*,14*,1,LXRb hcDAF ctr=1;hcDAF12 conf=8.2*
COc1ccc(C(=O)Nc2ccc3c(c2)OCCO3)cc1,-1,15*,4.7*,1.4*,-7,5.8*,14*,5.2*,15*,1,
COc1ccc(C(=O)Nc2ccc3c(c2)OCCO3)c(OC)c1,2,22*,9.4*,0,/,5.7*,13*,9.1*,17*,1,
Cc1nc2ccc(-c3nc4ccccc4o3)cc2[nH]1,0,20*,5.2*,0,-5,3,15*,8.8*,22*,1,
COc1ccc(-c2nnc(SCc3c(F)cccc3F)n2N)cc1,/,13*,7.5*,0,/,4,14*,6.2*,15*,1,
Cc1cc(C(=O)Nc2ccc(Br)cn2)sc1C,2,14*,6.3*,0,10,5.8*,13*,8.6*,18*,1,
COc1ccc(C(=O)Nc2nc3ccccc3c(=O)[nH]2)cc1,2,19*,6.3*,1.1*,74*,6.9*,14*,8.8*,17*,1,LXRb hcDAF ctr=1;hcDAF12 conf=5
